Activity calls are given as the source filed them. The calls were made as follows: active = hit-call score of the fitted dose curve at least 0.9, where 1 is the maximum; inactive = score below 0.9.
What follows are molecules tested on UDP glucuronosyltransferase (UGT1A1), UGT1A1 (gene 54658) (assay: LTEA_HepaRG_UGT1A1: Life Technologies and Expression Analysis (LTEA) Assay for UDP glucuronosyltransferase (UGT1A1) using HepaRG (AID 2283538)). Settings: mRNA level, 48 h; actives raise or lower the signal.
Procedure: LTEA_HepaRG is a cell based, multiplexed-readout assay that uses HepaRG, a human liver cell line, with measurements taken at 48 hours after chemical dosing on a 96-well plate.LTEA_HepaRG_UGT1A1 is one of 102 assay component(s) measured in the LTEA HepaRG cell culture assay. It is a marker of Steatosis/NR mediated metabolism.Data from the assay component LTEA_HepaRG_UGT1A1 was analyzed into 1 endpoint. This assay endpoint, LTEA_HepaRG_UGT1A1, was analyzed with bidirectional fitting relative to DMSO as the negative control and baseline of activity. Using a type of inducible reporter, measures of mRNA induction for gain or loss-of-signal activity can be used to understand regulation of transcription factor activity. To generalize the intended target to other relatable targets, this assay endpoint is annotated to the transferase intended target family, where the subfamily is glucuronosyltransferase.
A total of 1060 chemcials from the ToxCast library were tested in eight-point concentration-response experiments. Cell culture and cytotoxicity assays were conducted at Thermo Fisher Scientific's Custom Services facility (Madison, WI). A single lot of human HepaRG cells (Thermo Fisher Scientific, Frederick, MD) was used for the cell culture experiments. 96-well format collagen type I coated plates of human HepaRG cells were prepared using established methods. Briefly, cryopreserved HepaRG cells were thawed, plated at a density of approximately 100,000 cells/well in HepaRG Thaw, Plate, and General Purpose media (HPRG770, Thermo Fisher Scientific), and incubated for 48 hours. 0.5% DMSO was selected as vehicle control to balance the requisite need of DMSO in HepaRG cultures to maintain differentiation (for example, baseline metabolism, proportions of hepatocytes vs. cholangiocytes), while enabling further hepatic receptor pathway activation (for example, PXR and CAR) in response to chemical exposure. 48 hours after plating, the culture medium was replaced with HepaRG Serum-Free Incudtion Media. Cells were exposed to each test chemical in duplicate and maintained in CO2 incubators for another 48 hours. Chemical plates were thawed to room temperature and 200x concentrations of treatment groups were prepared. 8-point conentration-reponse curves were made with the highest exposure at 100 uM, followed by half-log dilutions, all in 0.5% DMSO. Each test plate contained variouse controls, induction positive controls (1mM phenobarbital), cytotoxicity positive controls ([…] aflatoxin B1), vehicle controls (0.5% DMSO), and total lysis controls (0.5% DMSO). Cell morphology images were taken using an Essen IncuCyte FLR automated microscope, with six 96-well plates imaged in about 24 minutes. Images were captured and exported and JPEG files. Spent culture media was transfered to black-well plates for the LDH assay, and remaining media was sorted at -80 C for later use. Cells were treated with RLT buffer and frozen until shipped for gene expression analysis. Total RNA was isolated from the cell suspension in 75 uL of Buffer RLT (Qiagen, Germantown, MD 20874) by Quintiles/Expression Analysis (Durham, NC) using a custom isolation procedure. Total RNA from each plate well was transferred to a preamplification plate. Fluidigm's 96.96 Dynamic ArrayTM (Fluidigm, Amsterdam, the Netherlands) technology was used for gene expression analyses by quantitative reverse transcription polymerase chain reaction (qRT-PCR, performed by Quintiles/Expression Analysis, Durham, NC)89. Standard TaqManTM Assays (Applied Biosystems/ThermoFisher Scientific, Foster City, CA) were used to assess the expression of 93 genes selected based on their selectivity and sensitivity to important hepatic receptors known to be modulated by environmental chemicals; importance in human hepatocyte functionality; and hepatotoxicity. […]

SMILES | outcome | AC50
CCCCCCCCCC[N+](C)(C)CCCCCCCCCC | inactive | –
CC1=C2C[C@H]3[C@@H](CC=C4C[C@@H](O)CC[C@@]43C)[C@@H]2CC[C@]12O[C@@H]1C[C@H](C)CN[C@H]1[C@H]2C | inactive | –
O=C(NC(=O)c1c(F)cccc1F)Nc1cc(Cl)c(OC(F)(F)C(F)F)c(Cl)c1 | inactive | –
CC(c1ccc(O)cc1)(c1ccc(O)cc1)c1ccc(O)cc1 | – | 68.9 µM (active)
CCSC(=O)N(CC)C1CCCCC1 | inactive | –
N#Cc1ccc(N(CC(N)=O)CC(F)(F)F)cc1C(F)(F)F | – | 22.6 µM (active)
C=CC(=O)NCNC(=O)C=C | inactive | –
CCC(C)(CC)c1cc(NC(=O)c2c(OC)cccc2OC)on1 | – | 2.8 µM (active)
CCC(=O)O[C@H]1CC[C@H]2[C@@H]3CCC4=CC(=O)CC[C@]4(C)[C@H]3CC[C@]12C | – | 5.32 µM (active)
CCCN(CCC)N=O | inactive | –
ClC(Cl)=C(c1ccc(Cl)cc1)c1ccc(Cl)cc1 | – | 13.1 µM (active)
NS(=O)(=O)C(F)(F)C(F)(F)C(F)(F)C(F)(F)C(F)(F)C(F)(F)C(F)(F)C(F)(F)F | – | 10.1 µM (active)
CCC(C)(c1ccc(O)cc1)c1ccc(O)cc1 | inactive | –
O=NN(c1ccccc1)c1ccccc1 | inactive | –
CN(C)c1nc(=O)n(C2CCCCC2)c(=O)n1C | inactive | –
CCOC(=O)C(O)(c1ccc(Cl)cc1)c1ccc(Cl)cc1 | – | 67.4 µM (active)
O=C(N[C@H]1CN2CCC1CC2)c1cc2ccoc2cn1 | inactive | –
Cc1ccccc1[N+](=O)[O-] | inactive | –
CCC(C)c1cc([N+](=O)[O-])cc([N+](=O)[O-])c1O (stereo not given) | – | 1.83 µM (active)
O=C(O)C(F)(F)C(F)(F)C(F)(F)C(F)(F)C(F)(F)C(F)(F)C(F)(F)C(F)(F)F | – | 85.4 µM (active)

SMILES | outcome | AC50
ClC1=C(Cl)[C@]2(Cl)[C@@H]3[C@@H]4C[C@@H]([C@H]5O[C@@H]45)[C@@H]3[C@@]1(Cl)C2(Cl)Cl | – | 1.65 µM (active)
C=CC(N)=O | inactive | –
Nc1ccc(-c2ccc(N)cc2)cc1 | inactive | –
Cc1cccc(C)c1N | inactive | –
Oc1c(Cl)c(Cl)c(Cl)c(Cl)c1Cl | – | 3.76 µM (active)
Cc1cc2c3c(c1)C(c1ccccc1)=N[C@@H](NC(=O)c1ccncc1)C(=O)N3CC2 | – | 4.99 µM (active)
Cc1cc(O)ccc1Cl | inactive | –
O=C(O)C(F)(F)C(F)(F)C(F)(F)C(F)(F)C(F)(F)C(F)(F)C(F)(F)C(F)(F)C(F)(F)F | – | 36.2 µM (active)
CCCCCCCCCc1ccc(O)cc1 | – | 32.5 µM (active)
O=S(=O)(O)C(F)(F)C(F)(F)C(F)(F)C(F)(F)F | inactive | –
O=C(O)C(F)(F)C(F)(F)C(F)(F)C(F)(F)C(F)(F)F | inactive | –
Cc1ccccc1CO[C@@H]1C[C@@]2(C(C)C)CC[C@]1(C)O2 | – | 14.9 µM (active)
Oc1ccc(C(c2ccc(O)cc2)(C(F)(F)F)C(F)(F)F)cc1 | – | 87.5 µM (active)
Cc1cccc([N+](=O)[O-])c1 | inactive | –
COS(=O)(=O)OC | inactive | –
CO/C=C(/C(=O)OC)c1ccccc1COc1cccc(C(F)(F)F)n1 | – | 20.5 µM (active)
Clc1ccc(C(c2ccccc2Cl)C(Cl)(Cl)Cl)cc1 (stereo not given) | – | 0.818 µM (active)
CN(C)CCO | inactive | –
O=S(=O)(O)C(F)(F)C(F)(F)C(F)(F)C(F)(F)C(F)(F)C(F)(F)F | – | 38.6 µM (active)
C[C@]12CCC(=O)C=C1CC[C@@H]1[C@@H]2CC[C@@]2(C)[C@H]1CC[C@]2(C)O | – | 10.9 µM (active)

— PubChem BioAssay (EPA / NIEHS)
